Experimental data as given in publication PMC5540273 (PLoS ONE, 2017).

Experiments:
Conditions in all cases: concentration: 1 μM, replicates: in singlicate; n = 1
EIF2AK1 = system: EIF2AK1
EPHA1 = system: EPHA1
EPHA2 = system: EPHA2
EPHA3 = system: EPHA3
EPHA4 = system: EPHA4
EPHA5 = system: EPHA5
EPHA6 = system: EPHA6
EPHA7 = system: EPHA7
EPHA8 = system: EPHA8
EPHB1 = system: EPHB1
EPHB2 = system: EPHB2
EPHB3 = system: EPHB3
EPHB4 = system: EPHB4
EPHB6 = system: EPHB6
ERBB2 = system: ERBB2
ERBB3 = system: ERBB3
ERBB4 = system: ERBB4
ERK1 = system: T1, ERK1
T1 construct: gene MAPK3

ERK2 = system: T2, ERK2
T2 construct: gene MAPK1

ERK3 = system: T3, ERK3
T3 construct: gene MAPK6
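Also: KINOMEscan kinase panel screen.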

Row | SMILES | %Inh (EIF2AK1) [%] | %Inh (EPHA1) [%] | %Inh (EPHA2) [%] | %Inh (EPHA3) [%] | %Inh (EPHA4) [%] | %Inh (EPHA5) [%] | %Inh (EPHA6) [%] | %Inh (EPHA7) [%] | %Inh (EPHA8) [%] | %Inh (EPHB1) [%] | %Inh (EPHB2) [%] | %Inh (EPHB3) [%] | %Inh (EPHB4) [%] | %Inh (EPHB6) [%] | %Inh (ERBB2) [%] | %Inh (ERBB3) [%] | %Inh (ERBB4) [%] | %Inh (ERK1) [%] | %Inh (ERK2) [%] | %Inh (ERK3) [%]
1 | Clc1ccc(-c2cc(-c3c[nH]nc3-c3ccccn3)ccn2)cc1 [GW681251] | 0 | 0 | 8 | 0 | 2 | 0 | 10 | 0 | 0 | 7 | 31 | 15 | 1 | 0 | 17 | 0 | 0 | 0 | 0 | 8
2 | CCc1nc(-c2cccc(N(C)S(=O)(=O)c3ccccc3)c2)c(-c2ccnc(Nc3ccc(N4CCN(C(C)=O)CC4)nc3)n2)s1 [GSK1645895] | 0 | 29 | 0 | 14 | 0 | 0 | 2 | 5 | 25 | 7 | 0 | 0 | 0 | 96.9 | 17 | 0 | 26 | 0 | 0 | 0
3 | O=C(CCO)NCCn1ccc2ncnc(Nc3ccc(Oc4cccc(C(F)(F)F)c4)c(Cl)c3)c21 | 0 | 0 | 0 | 0 | 0 | 0 | 0 | 0 | 0 | 0 | 0 | 2 | 3 | 8 | 100 | 0 | 95.9 | 0 | 9 | 0
4 | CC(C)N1CCC(n2cnc(-c3ccc(F)cc3)c2-c2ccnc(N)n2)CC1 [SB-223132] | 0 | 28 | 46 | 0 | 0 | 0 | 0 | 0 | 17 | 0 | 32 | 0 | 22 | 0 | 16 | 44 | 0 | 0 | 11 | 0
5 | O=C(c1ccc(-c2cc(-c3c[nH]nc3-c3ccccn3)ccn2)cc1)N1CCCC1 [GW792479] | 0 | 56 | 21 | 1 | 13 | 36 | 2 | 9 | 19 | 5 | 19 | 14 | 17 | 0 | 10 | 57 | 0 | 0 | 32 | 0
6 | Nc1n[nH]c2nnc(-c3ccccc3)cc12 [SB-517389] | 13 | 9 | 4 | 0 | 14 | 0 | 0 | 8 | 15 | 9 | 80 | 10 | 22 | 0 | 7 | 0 | 0 | 0 | 0 | 16
7 | Nc1nc(-c2ccc3c(N)n[nH]c3c2)cc(N2CCCCC2)n1 [GSK2228768] | 0 | 0 | 0 | 0 | 3 | 0 | 0 | 0 | 0 | 9 | 0 | 0 | 8 | 0 | 2 | 0 | 0 | 0 | 0 | 6
8 | O=C(Nc1ccccc1)Nc1ccc(Oc2ccc3nccn3n2)cc1 | 0 | 31 | 25 | 0 | 0 | 0 | 0 | 3 | 23 | 13 | 0 | 7 | 7 | 0 | 24 | 0 | 0 | 0 | 0 | 0
9 | CCn1c(-c2ccncc2)nc2cnccc21 [SB-735216] | 19 | 23 | 5 | 99.1 | 10 | 0 | 16 | 0 | 14 | 0 | 16 | 11 | 7 | 8 | 0 | 33 | 0 | 0 | 0 | 0
10 | CS(=O)(=O)CCNCc1nc(-c2ccc3ncnc(Nc4ccc(OCc5cccc(F)c5)c(Cl)c4)c3c2)cs1.Cl [GW583340] | 0 | 5 | 0 | 13 | 0 | 0 | 0 | 0 | 0 | 1 | 0 | 0 | 5 | 19 | 99.7 | 0 | 99.1 | 0 | 0 | 12
11 | Cl.Fc1ccccc1COc1ccc(Nc2ncnc3ccc(-c4nnc(C(F)(F)F)o4)cc23)cc1Cl [GW424170] | 0 | 19 | 0 | 0 | 3 | 0 | 0 | 3 | 0 | 19 | 0 | 2 | 0 | 0 | 96.7 | 0 | 70 | 0 | 0 | 7
12 | C[C@H]1CC[C@@H](C(=O)Nc2ccccc2)CN1c1cc(-c2ccc3c(N)n[nH]c3c2)nc(N)n1 [GSK2283293] | 10 | 0 | 11 | 0 | 3 | 0 | 15 | 6 | 23 | 22 | 0 | 24 | 12 | 13 | 25 | 0 | 39 | 0 | 2 | 4
13 | Fc1ccc(-c2ncn(CCCNCc3ccccc3)c2-c2ccncc2)cc1 | 0 | 4 | 10 | 0 | 6 | 7 | 23 | 0 | 19 | 15 | 14 | 19 | 17 | 36 | 10 | 23 | 0 | 5 | 14 | 0
14 | Cc1ccc(C)c(NC(=O)NCCNc2ccnc(Nc3ccc(F)cc3)n2)c1 [GSK1379878] | 0 | 6 | 11 | 0 | 0 | 0 | 0 | 0 | 3 | 0 | 0 | 0 | 0 | 11 | 0 | 3 | 38 | 0 | 0 | 0
15 | Cn1ccc2ncnc(Nc3ccc(Oc4cccc(Cl)c4)c(Cl)c3)c21 | 0 | 0 | 5 | 13 | 0 | 21 | 21 | 94.1 | 86 | 15 | 4 | 0 | 0 | 4 | 100 | 17 | 97 | 2 | 35 | 6
16 | CC(=O)Nc1n[nH]c2ncc(-c3ccccc3)cc12 [SB-548492] | 0 | 17 | 0 | 2 | 8 | 15 | 29 | 0 | 32 | 15 | 0 | 16 | 14 | 36 | 0 | 0 | 29 | 12 | 11 | 1
17 | Nc1nc(-c2ccc3c(N)n[nH]c3c2)cc(N2CCC[C@@H](C(=O)Nc3ccccc3)C2)n1.O=C(O)C(F)(F)F.O=C(O)C(F)(F)F [GSK2288359] | 1 | 17 | 0 | 0 | 4 | 0 | 0 | 3 | 3 | 21 | 0 | 5 | 1 | 29 | 0 | 0 | 2 | 100 | 0 | 18
18 | Cn1cc(-c2ccc3c(c2)CCN3C(=O)Cc2cccc(C(F)(F)F)c2)c2c(N)ncnc21 [GSK2606414] | 1 | 3 | 0 | 0 | 0 | 0 | 0 | 4 | 14 | 15 | 0 | 0 | 0 | 18 | 0 | 0 | 0 | 0 | 0 | 2
19 | OCCOCCn1ccc2ncnc(Nc3ccc(Oc4cccc(Cl)c4)c(Cl)c3)c21 | 0 | 0 | 1 | 0 | 0 | 0 | 0 | 0 | 0 | 2 | 0 | 6 | 0 | 2 | 100 | 0 | 96 | 0 | 0 | 0
20 | O=C(Nc1ccccc1F)NC1CCN(c2ccnc(Nc3ccc(F)cc3)n2)C1 (stereo not shown) [GSK1379722] | 0 | 0 | 8 | 0 | 0 | 0 | 4 | 5 | 14 | 11 | 0 | 17 | 0 | 17 | 30 | 3 | 0 | 100 | 0 | 13
